Laboratory results as given in PubChem BioAssay.
Activity calls are given as the source filed them.

Experiments:
[1] = test system: PRMT1 (protein arginine N-methyltransferase 1); experiment: small molecules binding arginine methyltransferase PRMT1 – biochemical, small-molecule microarray, 635 nm fluorescence, primary screen (AID 1088); conditions: higher = more signal;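 further: binding of Prmt1 protein to compounds spotted on small-molecule microarray slides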
[2] = growth effects on S. cerevisiae YJM789 – YJM789 clinical isolate, OD600, 24 h, basal, primary screen (AID 1089); conditions: higher = more signal, called active from +8 up or from −8 down;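 further: growth of clinical yeast isolate S. cerevisiae YJM 789 seeded 1000 cells per well; test concentration not given here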
[3] = S. pombe growth modifiers, basal conditions – strain 972, OD600, 24 h, no modulator, primary screen (AID 1090);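 further: basal condition with compound alone and no growth modifier present; test concentration not given here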; conditions: S. pombe 972 growth, higher = more signal, called active from +8 up or from −8 down
[4] = budding yeast growth modifiers under rapamycin – strain BY4716, OD600, 96 h, primary screen (AID 1091); further: test concentration not given here; conditions: S. cerevisiae BY4716 + rapamycin, higher = more signal, called active from +8 up or from −8 down
[5] = target: Torsin-1A-interacting protein 2 (Homo sapiens) (UniProt Q8NFQ8); experiment: small molecules binding lysate-expressed LULL1 – cell lysate, human LULL1 lysate, 635/667 nm fluorescence, primary screen (AID 1092); conditions: small-molecule microarray, hLULL1 lysate binding, 635 nm fluorescence; higher = more signal;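 further: probe is lysate of COS7 cells overexpressing human LULL1; score merges per-feature 667 nm fluorescence with signal-to-noise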
[6] = optical density change of DRC41 E. coli – strain DRC41, OD650, 24 h, E. coli filamentation project, primary screen (AID 1093);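 further: MC1000 strain lacking acrAB efflux and sulA so SOS filamentation is blocked; test concentration not given here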; conditions: E. coli DRC41 growth, higher = more signal, called active from +8 up or from −8 down
[7] = probe aLefty2 binding to arrayed compounds – biochemical, biotinylated probe, 635/667 nm fluorescence, primary screen (AID 1094); conditions: small-molecule microarray, higher = more signal;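 further: score merges spot fluorescence near 667 nm with spot signal-to-noise ratio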
[8] = test system: Noggin (protein binding on small-molecule microarray); experiment: small molecules binding Noggin protein – biochemical, 635/667 nm fluorescence, primary screen (AID 1095); conditions: 635 nm fluorescence, higher = more signal;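 further: score merges 667 nm feature fluorescence with signal to noise over triplicate slides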
[9] = target: Neurogenic locus notch homolog protein 3 (Homo sapiens) (UniProt Q9UM47); experiment: small molecules binding NOTCH3 protein – biochemical, 635/667 nm fluorescence, primary screen (AID 1096); conditions: small-molecule microarray, 635 nm fluorescence, higher = more signal
[10] = probe aEGFR binding to arrayed compounds – biochemical, biotinylated probe, 635/667 nm fluorescence, primary screen (AID 1097); conditions: small-molecule microarray, higher = more signal;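 further: probe is a biotinylated anti-EGFR antibody binding compounds printed on slides; score combines fluorescence near 667 nm and signal to noise of each spot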
[11] = test system: Plasmodium falciparum Sir2 (PF13_0152, Sir2A); experiment: Plasmodium falciparum Sir2A binding compounds – biochemical, small-molecule microarray, 635 nm fluorescence, primary screen (AID 1098); conditions: fluorescence 635 nm, higher = more signal;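 further: score merges spot fluorescence intensity with its signal-to-noise ratio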
[12] = probe aDKK1 binding to arrayed compounds – biochemical, biotinylated probe, 635/667 nm fluorescence, primary screen (AID 1099); conditions: small-molecule microarray, higher = more signal;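 further: score merges 667nm spot fluorescence with signal to noise across triplicate slides; reference of the scale not given here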
[13] = probe aCHRDL2 binding to arrayed compounds – biochemical, biotinylated probe, 635/667 nm fluorescence, primary screen (AID 1100); conditions: small-molecule microarray, higher = more signal
[14] = change in splice reporter luminescence, either direction, cell-based, HEK293, spliceosome inhibition project, primary screen (AID 1101); conditions: HEK293 splicing luciferase reporter, 24 h, higher = more signal, called active from +8 up or from −8 down;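 further: HEK293 cells carrying a splicing-competent luciferase reporter gene; test concentration not given here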
[15] = target: Fibroblast growth factor 10 (Homo sapiens) (UniProt O15520); experiment: compounds binding fibroblast growth factor 10 – biochemical, small-molecule microarray, 635 nm fluorescence, primary screen (AID 1102); conditions: FGF10 binding, fluorescence 635 nm, higher = more signal
[16] = test system: glycogen synthase kinase-3 (GSK3A per assay name; protocol says GSK3B); experiment: compounds binding glycogen synthase kinase-3 – biochemical, small-molecule microarray, 635 nm fluorescence, GSK3A, primary screen (AID 1103); conditions: fluorescence 635 nm, higher = more signal; further: the record names both GSK3A and GSK3B
[17] = target: Epidermal growth factor receptor (Homo sapiens) (UniProt P00533); experiment: compounds binding epidermal growth factor receptor – biochemical, small-molecule microarray, 635 nm fluorescence, primary screen (AID 1104); conditions: EGFR binding, higher = more signal;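 further: score merges 667 nm emission intensity with spot signal to noise over triplicate slides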
[18] = target: Follistatin-related protein 3 (Homo sapiens) (UniProt O95633); experiment: compounds binding follistatin-related protein 3 – biochemical, small-molecule microarray, 635 nm fluorescence, primary screen (AID 1105); conditions: FSTL3 binding, higher = more signal;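 further: score merges emission near 667 nm and signal to noise per printed spot across three slides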
[19] = target: Dickkopf-related protein 1 (Homo sapiens) (UniProt O94907); experiment: small molecules binding DKK1 protein – biochemical, small-molecule microarray, 635 nm fluorescence scan, primary screen (AID 1106); conditions: higher = more signal;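 further: score merges emission near 667 nm with signal to noise over three replicate slides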
[20] = test system: Inhibin beta A chain (activin A); experiment: small molecules binding activin A – biochemical, small-molecule microarray, 635 nm fluorescence scan, primary screen (AID 1107); conditions: INHBA, higher = more signal;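 further: mouse activin A protein probed at 4.33 µg/mL on printed slides; score merges bound-protein fluorescence near 667 nm with spot signal-to-noise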

Chain of Neurogenic locus notch homolog protein 3 (Homo sapiens) (Q9UM47 whole entry, looked up): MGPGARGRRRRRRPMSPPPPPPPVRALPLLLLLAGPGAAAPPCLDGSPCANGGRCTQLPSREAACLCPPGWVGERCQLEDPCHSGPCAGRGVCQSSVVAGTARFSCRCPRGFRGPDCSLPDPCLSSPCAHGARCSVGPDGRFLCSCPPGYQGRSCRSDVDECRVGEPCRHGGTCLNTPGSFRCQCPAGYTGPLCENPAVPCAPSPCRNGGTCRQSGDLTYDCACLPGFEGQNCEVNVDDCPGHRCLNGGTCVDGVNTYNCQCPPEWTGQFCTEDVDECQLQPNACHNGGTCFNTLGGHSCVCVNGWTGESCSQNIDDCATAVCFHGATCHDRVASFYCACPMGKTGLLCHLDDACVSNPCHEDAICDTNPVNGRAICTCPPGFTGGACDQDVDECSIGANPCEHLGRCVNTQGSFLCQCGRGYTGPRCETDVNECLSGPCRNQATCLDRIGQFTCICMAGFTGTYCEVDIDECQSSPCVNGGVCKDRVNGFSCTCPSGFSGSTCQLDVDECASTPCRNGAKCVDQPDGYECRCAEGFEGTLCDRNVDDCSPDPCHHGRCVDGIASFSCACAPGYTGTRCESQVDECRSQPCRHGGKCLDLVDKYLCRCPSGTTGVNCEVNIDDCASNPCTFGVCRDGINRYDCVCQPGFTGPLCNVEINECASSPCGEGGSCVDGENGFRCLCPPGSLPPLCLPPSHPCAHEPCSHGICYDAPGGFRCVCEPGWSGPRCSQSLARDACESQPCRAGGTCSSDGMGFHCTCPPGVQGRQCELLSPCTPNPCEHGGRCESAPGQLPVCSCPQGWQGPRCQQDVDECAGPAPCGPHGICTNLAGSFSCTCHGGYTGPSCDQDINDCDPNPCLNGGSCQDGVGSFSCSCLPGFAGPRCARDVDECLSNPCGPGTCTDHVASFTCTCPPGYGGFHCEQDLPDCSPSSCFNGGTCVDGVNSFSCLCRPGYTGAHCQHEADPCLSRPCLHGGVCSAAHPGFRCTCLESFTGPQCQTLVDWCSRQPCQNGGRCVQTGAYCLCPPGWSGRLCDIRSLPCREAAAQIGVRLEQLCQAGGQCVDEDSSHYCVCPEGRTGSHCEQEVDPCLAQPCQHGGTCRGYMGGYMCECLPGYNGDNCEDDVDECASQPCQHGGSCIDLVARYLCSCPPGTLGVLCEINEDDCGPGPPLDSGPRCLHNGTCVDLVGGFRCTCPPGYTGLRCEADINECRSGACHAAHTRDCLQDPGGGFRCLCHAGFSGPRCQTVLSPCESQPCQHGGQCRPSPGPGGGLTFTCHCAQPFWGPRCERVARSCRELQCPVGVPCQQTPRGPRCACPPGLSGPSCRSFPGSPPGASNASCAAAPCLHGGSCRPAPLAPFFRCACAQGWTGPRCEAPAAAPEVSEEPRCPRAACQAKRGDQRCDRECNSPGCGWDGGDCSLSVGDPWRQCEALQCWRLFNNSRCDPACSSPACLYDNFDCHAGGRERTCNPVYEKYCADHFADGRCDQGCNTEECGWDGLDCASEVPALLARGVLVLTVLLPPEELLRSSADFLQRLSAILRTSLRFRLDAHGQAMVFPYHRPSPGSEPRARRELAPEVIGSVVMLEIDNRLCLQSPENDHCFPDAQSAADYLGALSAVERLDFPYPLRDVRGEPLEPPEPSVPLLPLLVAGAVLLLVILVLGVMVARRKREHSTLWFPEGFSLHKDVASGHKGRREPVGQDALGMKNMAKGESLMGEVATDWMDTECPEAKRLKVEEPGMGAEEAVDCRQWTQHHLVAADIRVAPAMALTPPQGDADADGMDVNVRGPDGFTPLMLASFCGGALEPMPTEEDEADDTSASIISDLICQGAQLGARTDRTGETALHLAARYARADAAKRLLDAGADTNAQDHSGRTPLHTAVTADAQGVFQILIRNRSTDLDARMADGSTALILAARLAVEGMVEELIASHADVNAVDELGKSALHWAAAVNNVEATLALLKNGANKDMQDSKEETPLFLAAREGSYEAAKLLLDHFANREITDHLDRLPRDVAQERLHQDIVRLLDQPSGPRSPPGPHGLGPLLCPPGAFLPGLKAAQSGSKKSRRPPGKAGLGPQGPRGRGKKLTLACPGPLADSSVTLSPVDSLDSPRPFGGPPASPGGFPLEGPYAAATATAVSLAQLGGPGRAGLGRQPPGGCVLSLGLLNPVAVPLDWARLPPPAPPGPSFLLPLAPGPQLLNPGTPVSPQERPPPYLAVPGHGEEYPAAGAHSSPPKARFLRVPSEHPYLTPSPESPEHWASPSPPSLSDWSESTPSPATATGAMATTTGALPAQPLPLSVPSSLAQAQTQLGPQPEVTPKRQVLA
Chain of Fibroblast growth factor 10 (Homo sapiens) (O15520 whole entry, looked up): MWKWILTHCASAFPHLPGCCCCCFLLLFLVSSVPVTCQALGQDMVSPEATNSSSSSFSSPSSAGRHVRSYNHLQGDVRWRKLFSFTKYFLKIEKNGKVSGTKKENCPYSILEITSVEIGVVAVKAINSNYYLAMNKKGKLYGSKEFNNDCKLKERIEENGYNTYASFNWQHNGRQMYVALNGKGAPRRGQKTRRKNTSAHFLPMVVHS
Chain of Torsin-1A-interacting protein 2 (Homo sapiens) (Q8NFQ8 whole entry, looked up): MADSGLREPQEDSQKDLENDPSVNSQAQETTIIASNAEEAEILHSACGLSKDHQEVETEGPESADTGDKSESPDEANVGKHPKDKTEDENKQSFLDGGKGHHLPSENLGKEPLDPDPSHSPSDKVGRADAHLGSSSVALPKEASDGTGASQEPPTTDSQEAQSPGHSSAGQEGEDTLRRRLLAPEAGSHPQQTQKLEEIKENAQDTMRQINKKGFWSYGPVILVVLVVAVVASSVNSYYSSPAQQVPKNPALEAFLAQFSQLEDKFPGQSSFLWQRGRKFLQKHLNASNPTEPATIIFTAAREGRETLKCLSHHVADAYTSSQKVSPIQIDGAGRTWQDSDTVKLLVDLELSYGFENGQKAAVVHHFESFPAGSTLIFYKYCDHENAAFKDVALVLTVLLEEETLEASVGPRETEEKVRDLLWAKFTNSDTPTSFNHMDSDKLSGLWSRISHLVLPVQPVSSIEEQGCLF
Chain of Dickkopf-related protein 1 (Homo sapiens) (O94907 whole entry, looked up): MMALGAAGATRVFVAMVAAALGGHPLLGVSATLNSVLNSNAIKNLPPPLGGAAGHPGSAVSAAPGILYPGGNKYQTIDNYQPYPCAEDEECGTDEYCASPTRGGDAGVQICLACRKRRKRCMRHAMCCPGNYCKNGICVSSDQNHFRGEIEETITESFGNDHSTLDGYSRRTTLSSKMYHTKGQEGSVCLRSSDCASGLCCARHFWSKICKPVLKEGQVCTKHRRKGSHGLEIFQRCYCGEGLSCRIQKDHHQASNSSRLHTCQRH
Chain of Follistatin-related protein 3 (Homo sapiens) (O95633 whole entry, looked up): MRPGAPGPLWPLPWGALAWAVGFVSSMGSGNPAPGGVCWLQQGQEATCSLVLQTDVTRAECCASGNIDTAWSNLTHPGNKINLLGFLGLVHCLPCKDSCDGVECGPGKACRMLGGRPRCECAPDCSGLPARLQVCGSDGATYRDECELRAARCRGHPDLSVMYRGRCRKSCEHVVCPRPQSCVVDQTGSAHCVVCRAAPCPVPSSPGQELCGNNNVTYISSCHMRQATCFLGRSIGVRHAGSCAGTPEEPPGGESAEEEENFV
Chain of Epidermal growth factor receptor (Homo sapiens) (P00533 whole entry, looked up): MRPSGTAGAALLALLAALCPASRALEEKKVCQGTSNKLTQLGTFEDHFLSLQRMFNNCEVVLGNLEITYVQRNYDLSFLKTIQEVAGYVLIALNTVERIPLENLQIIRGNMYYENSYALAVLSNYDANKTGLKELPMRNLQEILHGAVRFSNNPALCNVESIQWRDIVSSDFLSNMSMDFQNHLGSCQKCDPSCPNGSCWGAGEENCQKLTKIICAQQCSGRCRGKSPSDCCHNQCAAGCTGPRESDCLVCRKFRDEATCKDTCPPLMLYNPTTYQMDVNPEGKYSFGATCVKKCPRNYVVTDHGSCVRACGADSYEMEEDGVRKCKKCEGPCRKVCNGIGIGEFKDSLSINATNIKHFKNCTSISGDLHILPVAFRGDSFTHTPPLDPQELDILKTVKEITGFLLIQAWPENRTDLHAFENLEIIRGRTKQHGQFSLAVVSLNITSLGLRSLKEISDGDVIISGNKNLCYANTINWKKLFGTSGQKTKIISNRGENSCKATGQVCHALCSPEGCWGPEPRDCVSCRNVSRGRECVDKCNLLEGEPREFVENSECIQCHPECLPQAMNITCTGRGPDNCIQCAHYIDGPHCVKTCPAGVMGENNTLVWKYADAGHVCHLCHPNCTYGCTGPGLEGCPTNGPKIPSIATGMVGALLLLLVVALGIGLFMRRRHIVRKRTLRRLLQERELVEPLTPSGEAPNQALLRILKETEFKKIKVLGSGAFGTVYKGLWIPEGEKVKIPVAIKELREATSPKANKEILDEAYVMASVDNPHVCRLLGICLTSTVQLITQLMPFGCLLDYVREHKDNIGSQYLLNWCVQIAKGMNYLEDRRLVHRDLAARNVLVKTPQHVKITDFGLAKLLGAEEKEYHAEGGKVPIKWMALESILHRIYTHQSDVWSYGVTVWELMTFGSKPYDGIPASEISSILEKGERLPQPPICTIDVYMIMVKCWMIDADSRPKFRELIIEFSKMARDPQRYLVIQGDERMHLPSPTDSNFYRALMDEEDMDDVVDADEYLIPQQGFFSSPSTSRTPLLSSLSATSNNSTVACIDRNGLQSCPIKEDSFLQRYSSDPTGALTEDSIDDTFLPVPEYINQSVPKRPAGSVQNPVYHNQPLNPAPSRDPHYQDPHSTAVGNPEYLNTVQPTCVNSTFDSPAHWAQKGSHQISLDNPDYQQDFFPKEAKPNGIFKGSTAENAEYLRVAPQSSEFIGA

Row | Compound | composite z-score [1] | z-score [2] | z-score [3] | z-score [4] | composite z-score [5] | z-score [6] | composite z-score [7] | composite z-score [8] | composite z-score [9] | composite z-score [10] | composite z-score [11] | composite z-score [12] | composite z-score [13] | z-score [14] | composite z-score [15] | composite z-score [16] | composite z-score [17] | composite z-score [18] | composite z-score [19] | composite z-score [20]
1 | [N-]=[N+]=NCc1ccccc1[C@@H]1OC(c2ccc(OCCCO)cc2)=N[C@]1(Cc1ccccc1)C(=O)NCCN1CCOCC1 | 1.53 | 0.469 (inactive) | 0.75 (inactive) | 0.83 (inactive) | 2.92 | 1.11 (inactive) | 0.242 | 0.512 | 1.09 | 0.591 | 1.03 | 0.657 | 0.58 | 0.0496 (inactive) | 0.868 | 0.616 | -0.102 | 0.567 | -0.383 | 0.798
2 | C=C[C@@H](C)[C@H](O)c1ccc(OCCO)cc1 | -0.365 | 0.217 (inactive) | -0.297 (inactive) | -0.0577 (inactive) | 1.14 | -0.0261 (inactive) | -0.225 | -1.34 | -0.743 | -0.37 | -0.112 | -0.234 | 0.825 | -0.474 (inactive) | -1.57 | -1.25 | -2.14 | -1.71 | -1.5 | -1.57
3 | CC(C)OC(=O)CC(=O)CC(O)c1ccc([N+](=O)[O-])cc1 (stereo not given) | 0.65 | -0.0857 (inactive) | -0.26 (inactive) | -0.34 (inactive) | 1.27 | -0.215 (inactive) | 0.0416 | -0.0624 | 0.422 | -0.213 | 0.541 | 0.749 | 1.14 | 0.162 (inactive) | 0.314 | 0.132 | -0.41 | 0.198 | -0.953 | 0.527
4 | CCOC(=O)C1=CC[C@@H](c2ccccc2)N(S(=O)(=O)c2ccc(C)cc2)[C@H]1C=Cc1ccccc1 | 0.238 | 0.403 (inactive) | 2.4 (inactive) | 1.46 (inactive) | 2.32 | -0.812 (inactive) | -0.0146 | -0.452 | 0.258 | -0.0828 | 1.66 | 0.37 | 1.03 | 0.151 (inactive) | 0.322 | 0.193 | -0.647 | -0.745 | -0.548 | 0.58
5 | C=C(/C(=C/C[C@@H](OC(=O)c1ccncc1)c1cccc(OCCO)c1)c1cnc2ccccc2c1)C(C)C | 1.55 | -2.06 (inactive) | -1.77 (inactive) | 1.29 (inactive) | 2.03 | 0.915 (inactive) | -0.0042 | 1.27 | 1.02 | 0.074 | 0.198 | 0.0215 | 0.415 | -0.537 (inactive) | 1.5 | 1.18 | 0.922 | 1.51 | 0.858 | 1.52
6 | CCC(CC)C(O)C1C=CC2C(=O)N(c3ccccc3)C(=O)C2N1Nc1ccc([N+](=O)[O-])cc1 (stereo not given) | 1.53 | -0.255 (inactive) | 1.27 (inactive) | 1.28 (inactive) | 3 | -0.27 (inactive) | 0.323 | 0.0809 | 1.07 | 0.277 | 0.629 | 1.02 | 0.638 | -0.16 (inactive) | 0.632 | 1.21 | 0.102 | 0.393 | -0.351 | 0.761
7 | Cc1cccc([C@H]2C[C@H]3C(I)=C[C@@H]2C(=O)[C@]32CO2)c1 | -0.614 | -2.5 (inactive) | -20.2 (active) | -2.15 (inactive) | -0.842 | -0.2 (inactive) | 0.0735 | 0.461 | -0.0085 | -0.108 | -0.636 | -0.251 | 0.154 | -1.48 (inactive) | 0.575 | -0.499 | -0.0512 | 0.445 | 0.125 | 1.03
8 | O=C1O[C@H](c2ccccc2)[C@H](c2ccccc2)N2[C@H]1[C@@H](C(=O)Nc1nc3ccccc3s1)[C@]1(C(=O)Nc3ccc(C#CC4=CCCCC4)cc31)[C@H]2c1ccc(O)cc1 | 1.55 | 0.556 (inactive) | 0.589 (inactive) | 0.401 (inactive) | 2.88 | 1.97 (inactive) | -0.12 | 1.1 | 1.06 | -0.0679 | 1.52 | -0.0399 | 0.115 | -1.31 (inactive) | 0.588 | 1.22 | 0.308 | 0.842 | 0.188 | 0.533
9 | COC(=O)C(CC#Cc1ccc2c(c1)[C@]1(C(=O)N2)[C@H](C(=O)Nc2nc3ccccc3s2)[C@H]2C(=O)O[C@H](c3ccccc3)[C@H](c3ccccc3)N2[C@@H]1c1ccc(OCCO)cc1)C(=O)OC | 1.55 | -0.442 (inactive) | -0.144 (inactive) | 1.37 (inactive) | 3.18 | 2.96 (inactive) | 0.0973 | 1.59 | 1.08 | 0.0766 | 0.912 | 0.277 | 0.575 | -1.25 (inactive) | 1.15 | 1.21 | 0.468 | 1.19 | 0.344 | 0.519
10 | C=CCC(OC(C)=O)[C@@H]1[C@@H](N(Cc2cc3ccccc3o2)C(=O)c2ccc(-c3ccccc3)cc2)c2cc(OCCCO)ccc2N1C(=O)Cc1ccc(OC)cc1 (stereo not given in full) | -0.826 | 0.21 (inactive) | 0.443 (inactive) | 0.945 (inactive) | -0.299 | -1.02 (inactive) | -0.0766 | 0.18 | -0.364 | -0.0353 | 0.104 | -0.102 | 0.0935 | -0.762 (inactive) | 0.247 | -0.744 | 0.0306 | 0.307 | 0.063 | 0.774
